# Experimental data from PubChem BioAssay (EPA / NIEHS).
# Several values for one entry are separate records, joined by “and”; a condition that tells them apart may be missing. Equal values may be shown once. Results filed as inconclusive are left out. Where a structure was tested more than once in an assay, its records may differ in their call. Activity calls are given as the source filed them. The calls were made as follows: active = hit-call score of the fitted dose curve at least 0.9, where 1 is the maximum; inconclusive = response in the unintended direction; inactive = score below 0.9.
# Biological target: Estrogen receptor (Homo sapiens) (UniProt P03372)
# Assay: NVS_NR_hER: NovaScreen (NVS) Nuclear Receptor Binding Assay for human Estrogen Receptor (ER) (AID 2283348)
# Procedure: NVS_NR_hER is a biochemical, single-readout assay that uses extracted gene-proteins from MCF7 in a cell-free assay. Measurements were taken 18 hours after chemical dosing in a 96-well plate.NVS_NR_hER is one of one assay component(s) measured or calculated from the NVS_NR_hER assay. It is designed to make measurements of radioligand binding, a form of binding reporter, as detected with scintillation counting signals by Lysate-based radiodetection technology.Data from the assay component NVS_NR_hER was analyzed into 1 assay endpoint. This assay endpoint, NVS_NR_hER, was analyzed in the positive analysis fitting direction relative to DMSO as the negative control and baseline of activity. Using a type of binding reporter, loss-of-signal activity can be used to understand changes in the binding as they relate to the gene ESR1. Furthermore, this assay endpoint can be referred to as a primary readout, because the performed assay has only produced 1 assay endpoint. To generalize the intended target to other relatable targets, this assay endpoint is annotated to the nuclear receptor intended target family, where the subfamily is steroidal.
# Binding assays used specific radioligands (tritiated, iodinated) with non-radioactive competitive displacement ligands in agonist or antagonist protocols (as indicated) and various reference compounds and inhibitors to titrate specific binding to receptors and transporters. Most enzyme assays (CYPs, kinases, phosphatases, proteases, HDACs) used recombinant protein and specific substrates (fluorescence mostly, some colorimetric and radioactive) and inhibitors, followed by a biochemical separation of substrate and product. All assays for the biochemical HTS were initially run in duplicate at a single concentration (10 uM for CYP450 assays and 25 uM for all others). […] Each assay was run with positive and negative controls, and concurrent controls on every plate. The follow-up (secondary) screen tested active chemical-pairs in concentration series, as well as a few additional assays not tested in the primary screen, some selected negative inactives, and several cases re-run in the concentration series for confirmatory purposes.
# Sequence of Estrogen receptor (Homo sapiens) (P03372 whole entry, looked up): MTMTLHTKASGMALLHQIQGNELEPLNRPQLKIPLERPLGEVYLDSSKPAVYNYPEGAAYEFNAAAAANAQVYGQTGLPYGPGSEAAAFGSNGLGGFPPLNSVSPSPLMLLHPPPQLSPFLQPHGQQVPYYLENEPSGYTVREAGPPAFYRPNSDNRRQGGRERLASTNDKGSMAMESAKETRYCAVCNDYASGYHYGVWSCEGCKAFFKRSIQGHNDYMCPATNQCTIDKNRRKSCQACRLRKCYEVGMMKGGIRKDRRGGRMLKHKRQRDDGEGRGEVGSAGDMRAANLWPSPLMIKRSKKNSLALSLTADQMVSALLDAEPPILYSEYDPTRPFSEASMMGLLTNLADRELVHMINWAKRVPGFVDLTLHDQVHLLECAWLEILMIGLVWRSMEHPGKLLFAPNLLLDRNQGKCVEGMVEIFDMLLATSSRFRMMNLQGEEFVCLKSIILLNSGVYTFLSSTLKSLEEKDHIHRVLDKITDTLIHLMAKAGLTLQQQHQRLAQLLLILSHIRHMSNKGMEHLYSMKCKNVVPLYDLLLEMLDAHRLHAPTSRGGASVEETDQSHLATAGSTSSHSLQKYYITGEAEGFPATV
Compound,outcome,AC50
CCN(CC)CCNc1ccc(CNC=O)c2sc3ccc(OC)cc3c(=O)c12,inactive,
CCC(C)(C)C1CCC(O)CC1 (stereo unspecified),inactive,3.1 µM (active) and 2.51 µM (active)
CCCOC(=O)c1ccc(O)cc1,,6.72 µM (active) and 10.6 µM (active)
c1ccc2c(c1)Cc1ccccc1-2,inactive,
CN(C)C=O,inactive,
OC1CCCCC1,inactive,0.0267 µM (active)
Cc1cc(C)c(O)c(C)c1,inactive,
CCCCCCCCCCCCc1ccccc1S(=O)(=O)O,,40.6 µM (active)
OC1CCC(C2CCCCC2)CC1 (stereo unspecified),inactive,
ClC1=C(Cl)C(Cl)(Cl)C(Cl)=C1Cl,inactive,
CCCCCCCCCCCCCC[N+](C)(C)C,,35 µM (active)
O=C1OC2(c3ccccc31)c1cc(Br)c(O)c(Br)c1Oc1c2cc(Br)c(O)c1Br,inactive,16.8 µM (active)
CCCCCCCCCCCCN1CCCC1=O,inactive,
CC1=C(/C=C/C(C)=C/C=C/C(C)=C/C(=O)O)C(C)(C)CCC1,inactive,
CC(C)(C)CC(C)(C)c1ccc(O)c(-n2nc3ccccc3n2)c1,inactive,
NC(=O)N(O)[C@@H]1C=C[C@H](Oc2cccc(Oc3ccc(F)cc3)c2)C1,inactive,
O=C(O)Cc1cc(I)c(Oc2cc(I)c(O)c(I)c2)c(I)c1,inactive,
C[C@@H]1C[C@H]2[C@@H]3CCC4=CC(=O)C=C[C@]4(C)[C@@]3(F)[C@@H](O)C[C@]2(C)[C@@]1(O)C(=O)COP(=O)(O)O,inactive,
CC[C@H](c1ccc(O)cc1)[C@@H](CC)c1ccc(O)cc1,,0.0334 nM (active) and 2.46 nM (active) and 2.68 nM (active)
Cc1oc(-c2ccccc2)nc1CCOc1ccc(C[C@H](Nc2ccccc2C(=O)c2ccccc2)C(=O)O)cc1,inactive,
NC(=O)N1C(=O)C(C(=O)c2cc(Cl)cs2)c2cc(F)c(Cl)cc21 (stereo unspecified),inactive,
CCc1nn(C2CCCCC2)c2cc(C3(C#N)CCC(C(=O)O)CC3)ccc12 (stereo unspecified),inactive,
OCCC(F)(F)C(F)(F)C(F)(F)C(F)(F)C(F)(F)C(F)(F)C(F)(F)C(F)(F)F,inactive,
c1ccc2cc3c(ccc4ccccc43)cc2c1,inactive,
Cc1cc(CCN2CCN(c3nsc4ccccc34)CC2)cc2c1NC(=O)CC2(C)C,inactive,
Oc1cc2ccccc2c2ccccc12,inactive,
COCC(C)O (stereo unspecified),,1.82 µM (active)
O=[N+]([O-])c1ccc(O)cc1,inactive,
